Legend:
[1] = molecular target: Serine/threonine-protein kinase MRCK alpha (Homo sapiens) (UniProt Q5VT25); conditions: at 0.1 µM
[2] = molecular target: Serine/threonine-protein kinase MRCK alpha (Homo sapiens) (UniProt Q5VT25); conditions: at 1 µM
[3] = molecular target: Serine/threonine-protein kinase MRCK beta (Homo sapiens) (UniProt Q9Y5S2); conditions: at 0.1 µM
[4] = molecular target: Serine/threonine-protein kinase MRCK beta (Homo sapiens) (UniProt Q9Y5S2); conditions: at 1 µM
[5] = molecular target: Ribosomal protein S6 kinase alpha-5 (Homo sapiens) (UniProt O75582); conditions: at 0.1 µM
[6] = molecular target: Ribosomal protein S6 kinase alpha-5 (Homo sapiens) (UniProt O75582); conditions: at 1 µM
[7] = molecular target: Ribosomal protein S6 kinase alpha-4 (Homo sapiens) (UniProt O75676); conditions: at 0.1 µM
Chain of Ribosomal protein S6 kinase alpha-4 (Homo sapiens) (O75676 whole entry, looked up): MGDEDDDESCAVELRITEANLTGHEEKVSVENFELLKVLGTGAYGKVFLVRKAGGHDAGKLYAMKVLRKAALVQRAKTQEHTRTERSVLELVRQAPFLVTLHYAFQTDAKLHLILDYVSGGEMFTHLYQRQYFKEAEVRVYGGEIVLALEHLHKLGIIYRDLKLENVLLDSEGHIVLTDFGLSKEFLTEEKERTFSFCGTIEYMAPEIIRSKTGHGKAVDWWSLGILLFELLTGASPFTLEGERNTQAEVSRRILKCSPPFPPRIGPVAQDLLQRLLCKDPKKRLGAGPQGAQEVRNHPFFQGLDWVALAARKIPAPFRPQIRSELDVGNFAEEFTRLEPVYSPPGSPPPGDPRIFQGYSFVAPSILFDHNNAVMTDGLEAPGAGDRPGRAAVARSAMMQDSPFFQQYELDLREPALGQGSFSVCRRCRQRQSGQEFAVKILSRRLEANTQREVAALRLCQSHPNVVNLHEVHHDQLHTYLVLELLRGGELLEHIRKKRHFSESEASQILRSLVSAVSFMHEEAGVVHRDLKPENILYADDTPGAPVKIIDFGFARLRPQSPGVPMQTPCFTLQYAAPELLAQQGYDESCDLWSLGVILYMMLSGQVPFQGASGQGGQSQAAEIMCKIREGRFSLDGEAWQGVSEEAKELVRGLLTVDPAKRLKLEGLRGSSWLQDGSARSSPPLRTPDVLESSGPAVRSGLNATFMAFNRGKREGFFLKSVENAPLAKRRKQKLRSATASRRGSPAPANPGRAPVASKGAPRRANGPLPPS

[8] = molecular target: Ribosomal protein S6 kinase alpha-4 (Homo sapiens) (UniProt O75676); conditions: at 1 µM
[9] = molecular target: Ribosomal protein S6 kinase beta-1 (Homo sapiens) (UniProt P23443); conditions: at 0.1 µM
Chain of Ribosomal protein S6 kinase beta-1 (Homo sapiens) (P23443 whole entry, looked up): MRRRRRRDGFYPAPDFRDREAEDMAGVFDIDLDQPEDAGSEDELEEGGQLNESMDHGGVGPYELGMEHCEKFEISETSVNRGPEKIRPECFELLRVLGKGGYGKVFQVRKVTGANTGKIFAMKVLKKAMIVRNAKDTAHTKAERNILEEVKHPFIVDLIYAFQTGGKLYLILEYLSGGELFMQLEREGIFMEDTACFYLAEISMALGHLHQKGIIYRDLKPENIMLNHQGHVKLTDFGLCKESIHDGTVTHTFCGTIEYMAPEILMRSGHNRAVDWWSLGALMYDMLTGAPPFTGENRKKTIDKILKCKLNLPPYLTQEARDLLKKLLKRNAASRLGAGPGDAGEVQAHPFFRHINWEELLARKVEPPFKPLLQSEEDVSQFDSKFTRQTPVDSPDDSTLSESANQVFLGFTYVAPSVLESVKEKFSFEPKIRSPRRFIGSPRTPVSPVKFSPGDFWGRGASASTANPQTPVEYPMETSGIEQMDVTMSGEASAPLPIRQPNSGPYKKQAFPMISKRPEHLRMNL

[10] = molecular target: Ribosomal protein S6 kinase beta-1 (Homo sapiens) (UniProt P23443); conditions: at 1 µM
[11] = molecular target: T1, 3-phosphoinositide-dependent protein kinase 1 (Homo sapiens) (UniProt O15530); conditions: at 0.1 µM;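 also: values are mean inhibition of PDK1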
T1 sequence (whole entry): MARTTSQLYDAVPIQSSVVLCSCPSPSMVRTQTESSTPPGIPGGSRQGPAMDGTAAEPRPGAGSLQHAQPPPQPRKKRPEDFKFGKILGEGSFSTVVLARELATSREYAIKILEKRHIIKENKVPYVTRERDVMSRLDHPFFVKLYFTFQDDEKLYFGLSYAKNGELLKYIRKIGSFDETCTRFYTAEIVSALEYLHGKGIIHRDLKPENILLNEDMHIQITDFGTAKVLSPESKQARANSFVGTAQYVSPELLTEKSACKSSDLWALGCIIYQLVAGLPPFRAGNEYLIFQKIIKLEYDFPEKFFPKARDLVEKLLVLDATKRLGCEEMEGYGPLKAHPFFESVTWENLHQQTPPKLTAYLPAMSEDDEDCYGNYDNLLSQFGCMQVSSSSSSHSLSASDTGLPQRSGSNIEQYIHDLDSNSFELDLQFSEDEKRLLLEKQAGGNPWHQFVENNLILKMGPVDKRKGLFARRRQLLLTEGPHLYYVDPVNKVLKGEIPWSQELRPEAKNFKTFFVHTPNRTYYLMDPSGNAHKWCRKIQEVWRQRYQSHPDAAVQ

[12] = molecular target: cAMP-dependent protein kinase catalytic subunit alpha (Homo sapiens) (UniProt P17612); conditions: at 0.1 µM
[13] = molecular target: cAMP-dependent protein kinase catalytic subunit alpha (Homo sapiens) (UniProt P17612); conditions: at 1 µM
[14] = molecular target: Protein kinase C alpha type (Homo sapiens) (UniProt P17252); conditions: at 0.1 µM
[15] = molecular target: Protein kinase C alpha type (Homo sapiens) (UniProt P17252); conditions: at 1 µM
[16] = molecular target: Protein kinase C beta type (Homo sapiens) (UniProt P05771); conditions: at 0.1 µM
Chain of Protein kinase C beta type (Homo sapiens) (P05771 2-671 limits assumed): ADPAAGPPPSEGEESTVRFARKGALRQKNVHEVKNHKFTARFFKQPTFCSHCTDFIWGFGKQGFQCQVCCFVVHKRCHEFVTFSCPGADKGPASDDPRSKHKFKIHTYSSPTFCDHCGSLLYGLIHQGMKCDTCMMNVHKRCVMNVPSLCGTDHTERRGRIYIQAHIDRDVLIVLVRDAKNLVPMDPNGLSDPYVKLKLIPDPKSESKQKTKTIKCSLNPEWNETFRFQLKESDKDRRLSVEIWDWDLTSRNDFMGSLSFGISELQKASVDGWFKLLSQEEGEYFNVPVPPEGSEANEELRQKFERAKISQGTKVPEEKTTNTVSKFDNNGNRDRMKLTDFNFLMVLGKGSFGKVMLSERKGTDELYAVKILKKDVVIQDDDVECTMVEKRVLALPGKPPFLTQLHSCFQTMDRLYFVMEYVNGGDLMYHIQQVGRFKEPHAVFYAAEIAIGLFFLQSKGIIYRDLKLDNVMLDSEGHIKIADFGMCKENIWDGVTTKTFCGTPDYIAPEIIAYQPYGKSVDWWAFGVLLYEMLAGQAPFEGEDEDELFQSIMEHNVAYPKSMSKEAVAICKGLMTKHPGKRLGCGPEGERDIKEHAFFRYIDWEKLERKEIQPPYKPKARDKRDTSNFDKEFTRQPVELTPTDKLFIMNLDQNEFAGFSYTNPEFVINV

[17] = molecular target: Protein kinase C beta type (Homo sapiens) (UniProt P05771); conditions: at 1 µM
[18] = molecular target: Protein kinase C eta type (Homo sapiens) (UniProt P24723); conditions: at 0.1 µM
[19] = molecular target: Protein kinase C eta type (Homo sapiens) (UniProt P24723); conditions: at 1 µM
[20] = molecular target: Protein kinase C gamma type (Homo sapiens) (UniProt P05129); conditions: at 0.1 µM;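 also: values are mean percent inhibition of PKC gamma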

Chain of Serine/threonine-protein kinase MRCK beta (Homo sapiens) (Q9Y5S2 whole entry): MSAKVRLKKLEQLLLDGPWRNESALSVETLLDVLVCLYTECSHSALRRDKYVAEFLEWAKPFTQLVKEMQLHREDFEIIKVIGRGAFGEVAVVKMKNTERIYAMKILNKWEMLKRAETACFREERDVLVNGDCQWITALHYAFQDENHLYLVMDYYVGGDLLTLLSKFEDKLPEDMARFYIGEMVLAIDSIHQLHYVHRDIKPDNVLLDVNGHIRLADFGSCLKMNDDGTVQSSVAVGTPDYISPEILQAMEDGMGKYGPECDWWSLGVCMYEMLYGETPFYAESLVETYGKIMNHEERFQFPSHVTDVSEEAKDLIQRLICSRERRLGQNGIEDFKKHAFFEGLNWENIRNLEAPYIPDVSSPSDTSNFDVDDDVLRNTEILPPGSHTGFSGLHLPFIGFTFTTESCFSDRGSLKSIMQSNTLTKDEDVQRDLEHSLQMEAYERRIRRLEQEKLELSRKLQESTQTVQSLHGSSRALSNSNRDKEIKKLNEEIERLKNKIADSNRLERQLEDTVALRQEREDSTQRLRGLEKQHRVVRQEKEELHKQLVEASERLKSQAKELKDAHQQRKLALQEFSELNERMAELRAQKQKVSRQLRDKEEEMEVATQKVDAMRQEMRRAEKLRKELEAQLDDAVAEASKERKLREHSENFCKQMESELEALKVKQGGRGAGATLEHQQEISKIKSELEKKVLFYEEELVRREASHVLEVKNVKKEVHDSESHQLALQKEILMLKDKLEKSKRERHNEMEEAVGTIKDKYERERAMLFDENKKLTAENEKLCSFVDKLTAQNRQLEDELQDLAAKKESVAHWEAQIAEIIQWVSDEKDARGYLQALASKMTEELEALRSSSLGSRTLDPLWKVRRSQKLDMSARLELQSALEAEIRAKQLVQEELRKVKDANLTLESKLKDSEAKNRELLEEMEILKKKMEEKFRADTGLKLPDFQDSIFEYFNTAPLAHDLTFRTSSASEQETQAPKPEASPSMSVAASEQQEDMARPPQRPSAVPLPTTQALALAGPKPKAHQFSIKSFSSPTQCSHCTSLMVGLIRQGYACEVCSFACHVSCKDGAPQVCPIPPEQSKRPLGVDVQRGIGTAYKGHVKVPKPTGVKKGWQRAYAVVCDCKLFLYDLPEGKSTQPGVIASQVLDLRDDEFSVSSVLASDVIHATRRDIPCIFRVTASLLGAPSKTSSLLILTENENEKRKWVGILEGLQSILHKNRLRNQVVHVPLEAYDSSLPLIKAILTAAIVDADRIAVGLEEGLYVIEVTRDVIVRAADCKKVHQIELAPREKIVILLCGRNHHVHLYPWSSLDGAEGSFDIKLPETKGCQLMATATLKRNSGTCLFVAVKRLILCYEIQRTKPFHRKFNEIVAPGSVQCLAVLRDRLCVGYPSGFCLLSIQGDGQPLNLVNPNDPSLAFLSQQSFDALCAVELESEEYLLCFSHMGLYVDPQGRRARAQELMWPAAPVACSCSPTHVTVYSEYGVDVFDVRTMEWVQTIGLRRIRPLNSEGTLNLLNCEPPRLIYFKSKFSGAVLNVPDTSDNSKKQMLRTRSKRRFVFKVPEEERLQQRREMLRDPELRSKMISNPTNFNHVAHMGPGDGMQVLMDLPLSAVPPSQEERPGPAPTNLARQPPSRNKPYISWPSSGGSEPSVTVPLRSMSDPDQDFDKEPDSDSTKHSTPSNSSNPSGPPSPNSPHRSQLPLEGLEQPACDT

| Structure (SMILES) | inhibition [1] | inhibition [2] | inhibition [3] | inhibition [4] | inhibition [5] | inhibition [6] | inhibition [7] | inhibition [8] | inhibition [9] | inhibition [10] | inhibition [11] | inhibition [12] | inhibition [13] | inhibition [14] | inhibition [15] | inhibition [16] | inhibition [17] | inhibition [18] | inhibition [19] | inhibition [20] |
| --- | --- | --- | --- | --- | --- | --- | --- | --- | --- | --- | --- | --- | --- | --- | --- | --- | --- | --- | --- | --- |
| NS(=O)(=O)c1ccc(N/N=C2\C(=O)Nc3ccc(Cl)cc32)cc1 | -0.18% | 2.52% | 0.03% | 0.67% | -2.92% | -0.64% | 2.66% | 5.77% | 1.75% | 2.32% | 2.36% | 3.49% | 4.12% | 0.69% | 1.45% | 1.35% | 2.75% | 4.13% | 4.71% | -1.84% |
| CN(c1ccc(NC(=O)Nc2ccc(OC(F)(F)F)cc2)cc1)c1ccnc(Nc2cccc(S(N)(=O)=O)c2)n1 | -5.74% | -0.82% | -0.58% | -2.72% | 0.92% | -1.11% | 2% | 4.78% | -0.25% | 1.95% | 0.37% | 1.4% | 2.04% | 0.02% | 0.85% | 0.45% | 0.52% | 0.81% | -0.51% | 2.48% |
| CCn1c(-c2nonc2N)nc2c(C#CC(C)(C)O)nc(OCCNC)cc21 | 1.79% | 6.63% | -0.48% | 2.36% | 1.77% | 2.97% | 3.16% | 9.93% | 3.31% | 10.1% | 1.35% | 11.6% | 49.2% | 0.49% | 3.55% | 4.85% | 29.9% | 78.9% | 95.4% | -2.02% |
| N#Cc1c(NC(=O)c2ccccc2F)sc2c1CCCC2 | 1.07% | -1.26% | 0.23% | -0.14% | -2.83% | -2.33% | -1.11% | -0.35% | -0.91% | -0.98% | -1.52% | -0.5% | 0.91% | -0.76% | 1.15% | 0.38% | 1.07% | -2.89% | 1.15% | 0.73% |
| COC(=O)Nc1nc2cc(Oc3ccc(NC(=O)Nc4cccc(Br)c4)cc3)ccc2[nH]1 | 0.43% | 0.85% | 1.24% | -0.22% | 2.67% | 1.7% | 2.29% | 2.39% | 2% | 3.21% | 3.36% | 1.25% | 1.19% | 1.04% | 1.61% | -0.97% | 2.4% | -0.37% | 4.28% | -0.79% |
| Cc1ccc2c(-c3ccnc(Nc4ccc5c(c4)OCCO5)n3)c(-c3ccc(C(F)(F)F)cc3)nn2n1 | -5.75% | -1.13% | 0.19% | 0.96% | -0.15% | -1.56% | 0.87% | 2.08% | 0.35% | 0.24% | -0.78% | 4.47% | 7.16% | 0.21% | 1.55% | 2.2% | 2.03% | 0.94% | 3.26% | 1.27% |
| CC(C)c1ccc(Nc2nccc(-c3cnn4ncccc34)n2)cc1 | -1.68% | -0.92% | -1.18% | -0.74% | 0.84% | 1.36% | 1.31% | 2.98% | 0.78% | 1.58% | 2.46% | 1.64% | 1.72% | 0.38% | 6.9% | 0.55% | 1.57% | 1.03% | 3.89% | 1.93% |
| COc1cc(Nc2nccc(-c3cnn4ncccc34)n2)cc(OC)c1 | 0.39% | 3.14% | 1.06% | 3.3% | 1.61% | 7.26% | 2.85% | 15.7% | 1.87% | 6.59% | 3.22% | 2.46% | 10.7% | 12.4% | 64% | 0.12% | 8.95% | 3.16% | 3.86% | 0.71% |
| Cc1cc(O)cc(C)c1/C=C/c1cncc(C(=O)N(C)C)c1 | 0.02% | 0.32% | 0.83% | 1.36% | 2% | 4.09% | 1.39% | 2.46% | 0.39% | 3.03% | 4.18% | 1.98% | 0.93% | 0.28% | 1.71% | 0.67% | 1.26% | 3% | 4.61% | 1.75% |
| Cc1ccc(Nc2ccnc(Nc3cccc(C(N)=O)c3)n2)cc1O | -0.17% | 1.81% | -0.24% | -0.07% | 1.2% | 1.01% | 2.41% | 4.49% | 1.61% | 6.47% | 2.89% | -1.93% | -0.05% | -1.9% | 8.24% | 0.32% | 4.35% | 6.2% | 4.32% | 4.85% |
| CCCN1CCCC(c2ccc(Nc3nc(Nc4cc(F)ccc4C(N)=O)c4cc[nH]c4n3)c(OC)c2)C1 (stereo not given) | 1.76% | 17.9% | 1.55% | 13% | 4.88% | 5.31% | 1.64% | 7.01% | 1.93% | 4.24% | 2.08% | 2.2% | 2.23% | 2.24% | 15.9% | -0.31% | 3.2% | 1.86% | 1.44% | 5.05% |
| OCc1ccc(-c2nc(-c3ccccn3)c(-c3ccc4c(c3)OCO4)[nH]2)cc1 | 0.27% | -0.19% | 0.91% | 1.33% | 4.12% | 3.7% | 1.01% | 3.89% | 2.09% | 3.2% | 3.18% | 1.99% | 1.95% | 1.27% | 2.06% | 0.21% | 0.2% | 3.79% | 1.71% | 1.49% |
| Cc1cc(-c2ccccn2)cc(C)c1/C=C/c1cncc(-c2nn[nH]n2)c1 | 2.46% | 1.25% | 0.75% | 0.41% | 3.34% | 2.91% | 0.46% | 1.78% | 0.44% | 1.44% | -0.5% | 1.63% | 1.8% | 0.99% | 3.52% | 0.54% | 0.37% | 2.25% | 5.16% | 1.57% |

From ChEMBL document CHEMBL1961873, “Compounds: GSK PKIS; Assays: Nanosyn kinase panel” (2012)
